Experiment [1] concerns the target T1, cGMP-dependent protein kinase 1 (Homo sapiens) (UniProt Q13976).
T1 sequence (whole entry): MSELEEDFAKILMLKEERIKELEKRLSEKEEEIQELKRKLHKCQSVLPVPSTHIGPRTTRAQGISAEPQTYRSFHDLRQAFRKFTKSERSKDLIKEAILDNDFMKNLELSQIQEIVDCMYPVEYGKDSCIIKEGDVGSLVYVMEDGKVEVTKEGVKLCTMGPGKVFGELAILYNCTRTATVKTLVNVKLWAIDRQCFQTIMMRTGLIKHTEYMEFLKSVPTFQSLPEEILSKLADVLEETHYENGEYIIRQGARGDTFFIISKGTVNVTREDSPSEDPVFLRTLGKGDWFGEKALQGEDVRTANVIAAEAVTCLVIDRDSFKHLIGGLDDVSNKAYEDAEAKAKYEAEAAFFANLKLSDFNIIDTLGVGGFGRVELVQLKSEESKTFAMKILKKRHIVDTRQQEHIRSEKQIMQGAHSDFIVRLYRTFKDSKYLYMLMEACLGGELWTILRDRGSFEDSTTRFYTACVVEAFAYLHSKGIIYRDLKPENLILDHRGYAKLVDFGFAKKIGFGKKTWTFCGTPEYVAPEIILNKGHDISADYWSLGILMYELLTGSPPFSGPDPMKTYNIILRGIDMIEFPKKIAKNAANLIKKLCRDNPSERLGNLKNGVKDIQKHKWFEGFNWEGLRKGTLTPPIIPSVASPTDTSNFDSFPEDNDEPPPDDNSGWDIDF
The note with it: at 1 µM.

Experiment [2] deals with T1, cGMP-dependent protein kinase 1 (Homo sapiens). Conditions: at 10 µM.
For experiment [3] the target is unchanged. The note with it: at 1 µM. This is another data set of the same source.
The target is the same in experiment [4]. Conditions: at 10 µM. The source holds these as a separate data set.
The target in experiment [5] is T2, MAP kinase-activated protein kinase 5 (Homo sapiens) (UniProt Q8IW41).
T2 sequence (whole entry): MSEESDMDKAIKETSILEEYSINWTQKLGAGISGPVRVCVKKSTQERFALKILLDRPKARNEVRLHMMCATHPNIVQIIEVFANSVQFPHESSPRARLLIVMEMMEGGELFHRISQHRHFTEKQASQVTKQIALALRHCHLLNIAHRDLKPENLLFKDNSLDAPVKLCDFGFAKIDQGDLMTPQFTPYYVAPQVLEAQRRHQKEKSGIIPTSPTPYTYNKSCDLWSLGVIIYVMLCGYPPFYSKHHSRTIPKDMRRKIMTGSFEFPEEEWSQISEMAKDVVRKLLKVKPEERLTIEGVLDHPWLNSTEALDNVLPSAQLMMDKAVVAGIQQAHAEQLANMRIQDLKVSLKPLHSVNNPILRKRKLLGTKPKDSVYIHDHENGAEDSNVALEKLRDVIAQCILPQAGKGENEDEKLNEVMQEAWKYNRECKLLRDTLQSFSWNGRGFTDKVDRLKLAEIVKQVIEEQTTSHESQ
Conditions: at 1 µM.

Experiment [6] deals with T2, MAP kinase-activated protein kinase 5 (Homo sapiens). Conditions: at 10 µM.
Experiment [7] deals with Serine/threonine-protein kinase N2 (Homo sapiens) (UniProt Q16513). Conditions: at 1 µM.
Chain of Serine/threonine-protein kinase N2 (Homo sapiens) (Q16513 whole entry, looked up): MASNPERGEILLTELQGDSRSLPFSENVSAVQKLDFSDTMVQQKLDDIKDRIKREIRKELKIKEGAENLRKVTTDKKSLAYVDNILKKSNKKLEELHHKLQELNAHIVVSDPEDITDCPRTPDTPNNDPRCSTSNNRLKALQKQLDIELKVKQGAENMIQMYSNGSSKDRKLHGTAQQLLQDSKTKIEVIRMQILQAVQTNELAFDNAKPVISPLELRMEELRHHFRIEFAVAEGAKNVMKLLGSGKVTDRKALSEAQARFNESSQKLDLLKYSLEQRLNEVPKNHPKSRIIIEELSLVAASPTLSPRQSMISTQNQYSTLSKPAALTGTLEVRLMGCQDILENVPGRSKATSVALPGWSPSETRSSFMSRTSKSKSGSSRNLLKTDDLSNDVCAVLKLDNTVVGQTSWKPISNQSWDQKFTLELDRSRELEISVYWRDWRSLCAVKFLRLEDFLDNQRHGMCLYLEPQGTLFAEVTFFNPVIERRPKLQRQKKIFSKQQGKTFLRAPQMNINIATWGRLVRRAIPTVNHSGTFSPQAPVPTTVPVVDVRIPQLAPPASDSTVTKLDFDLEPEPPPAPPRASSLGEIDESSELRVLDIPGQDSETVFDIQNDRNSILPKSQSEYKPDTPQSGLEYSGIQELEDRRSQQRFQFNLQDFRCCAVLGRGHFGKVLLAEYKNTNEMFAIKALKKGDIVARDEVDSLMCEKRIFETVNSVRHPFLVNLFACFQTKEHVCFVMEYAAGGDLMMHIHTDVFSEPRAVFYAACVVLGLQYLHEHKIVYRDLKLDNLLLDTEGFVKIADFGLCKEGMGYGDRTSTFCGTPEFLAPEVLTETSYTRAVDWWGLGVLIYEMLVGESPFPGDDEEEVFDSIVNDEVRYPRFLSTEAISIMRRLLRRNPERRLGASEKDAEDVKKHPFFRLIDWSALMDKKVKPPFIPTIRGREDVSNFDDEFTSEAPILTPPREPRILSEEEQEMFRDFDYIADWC
The target is the same in experiment [8]. The note with it: at 10 µM.
Experiment [9] concerns the target Tyrosine-protein kinase FRK (Homo sapiens) (UniProt P42685). The note with it: at 1 µM.
Experiment [10] shares this target. The note with it: at 10 µM.
Experiment [11] addresses T3, Phosphorylase b kinase gamma catalytic chain, liver/testis isoform (Homo sapiens) (UniProt P15735).
T3 sequence (whole entry): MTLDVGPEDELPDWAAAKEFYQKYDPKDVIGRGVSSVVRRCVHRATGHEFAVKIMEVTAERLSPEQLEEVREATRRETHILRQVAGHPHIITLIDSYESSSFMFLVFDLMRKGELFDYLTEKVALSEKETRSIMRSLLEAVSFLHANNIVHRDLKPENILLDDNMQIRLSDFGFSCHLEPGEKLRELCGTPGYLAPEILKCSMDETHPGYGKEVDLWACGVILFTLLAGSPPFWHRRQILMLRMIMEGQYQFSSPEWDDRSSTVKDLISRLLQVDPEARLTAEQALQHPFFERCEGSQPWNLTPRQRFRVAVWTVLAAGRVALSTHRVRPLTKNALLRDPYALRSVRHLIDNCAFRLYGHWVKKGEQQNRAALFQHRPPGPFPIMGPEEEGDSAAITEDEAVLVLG
Conditions: at 1 µM.

The target of experiment [12] is T3, Phosphorylase b kinase gamma catalytic chain, liver/testis isoform (Homo sapiens). The note with it: at 10 µM.
In experiment [13] the target is Serine/threonine-protein kinase pim-1 (Homo sapiens) (UniProt P11309). Conditions: at 1 µM.
Chain of Serine/threonine-protein kinase pim-1 (Homo sapiens) (P11309 whole entry, looked up): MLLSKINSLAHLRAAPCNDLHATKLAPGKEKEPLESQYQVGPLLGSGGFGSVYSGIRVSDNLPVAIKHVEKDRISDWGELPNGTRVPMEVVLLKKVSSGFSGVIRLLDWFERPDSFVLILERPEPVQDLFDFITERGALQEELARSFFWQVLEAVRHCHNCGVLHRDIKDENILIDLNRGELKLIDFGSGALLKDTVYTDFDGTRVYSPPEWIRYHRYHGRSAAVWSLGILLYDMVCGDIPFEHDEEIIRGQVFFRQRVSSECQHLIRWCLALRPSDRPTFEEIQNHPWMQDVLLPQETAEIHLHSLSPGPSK
For experiment [14] the target is unchanged. The note with it: at 10 µM.
Experiment [15] deals with Serine/threonine-protein kinase pim-2 (Homo sapiens) (UniProt Q9P1W9). The note with it: at 1 µM.
Chain of Serine/threonine-protein kinase pim-2 (Homo sapiens) (Q9P1W9 whole entry, looked up): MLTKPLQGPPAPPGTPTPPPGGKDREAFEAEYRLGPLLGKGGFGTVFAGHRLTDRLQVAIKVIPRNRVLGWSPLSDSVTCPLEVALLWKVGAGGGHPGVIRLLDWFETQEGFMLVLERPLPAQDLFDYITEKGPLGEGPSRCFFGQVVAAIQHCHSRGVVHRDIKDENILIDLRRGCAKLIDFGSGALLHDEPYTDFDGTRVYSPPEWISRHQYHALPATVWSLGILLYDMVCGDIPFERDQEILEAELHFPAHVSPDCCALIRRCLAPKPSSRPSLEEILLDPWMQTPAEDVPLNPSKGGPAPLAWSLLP
For experiment [16] the target is unchanged. The note with it: at 10 µM.
Experiment [17] concerns the target Serine/threonine-protein kinase pim-3 (Homo sapiens) (UniProt Q86V86). The note with it: at 1 µM.
Experiment [18] shares this target. Conditions: at 10 µM.
The target of experiment [19] is Serine/threonine-protein kinase PLK1 (Homo sapiens) (UniProt P53350). Conditions: at 1 µM.
Chain of Serine/threonine-protein kinase PLK1 (Homo sapiens) (P53350 whole entry): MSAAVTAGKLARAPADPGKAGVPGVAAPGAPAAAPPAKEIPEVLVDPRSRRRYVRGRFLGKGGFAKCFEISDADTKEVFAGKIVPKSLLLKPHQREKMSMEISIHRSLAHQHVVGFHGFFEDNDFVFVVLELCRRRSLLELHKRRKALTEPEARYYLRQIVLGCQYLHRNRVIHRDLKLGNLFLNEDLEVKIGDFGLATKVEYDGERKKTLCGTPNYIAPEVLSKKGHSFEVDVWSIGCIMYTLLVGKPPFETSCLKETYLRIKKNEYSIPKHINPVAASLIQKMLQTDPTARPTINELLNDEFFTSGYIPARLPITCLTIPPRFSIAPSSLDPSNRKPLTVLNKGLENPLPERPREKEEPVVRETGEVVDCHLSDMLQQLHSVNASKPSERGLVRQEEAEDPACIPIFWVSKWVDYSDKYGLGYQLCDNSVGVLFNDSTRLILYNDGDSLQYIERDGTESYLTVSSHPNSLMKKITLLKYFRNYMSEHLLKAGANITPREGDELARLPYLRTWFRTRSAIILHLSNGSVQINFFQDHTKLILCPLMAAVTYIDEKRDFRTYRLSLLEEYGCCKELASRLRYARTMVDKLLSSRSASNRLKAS
For experiment [20] the target is unchanged. Conditions: at 10 µM.

In ChEMBL document CHEMBL2218924, “A broad activity screen in support of a chemogenomic map for kinase signalling research and drug discovery” (Biochem J, 2013) one finds residual activity data, which are given here for six compounds.

Chain of Tyrosine-protein kinase FRK (Homo sapiens) (P42685 whole entry): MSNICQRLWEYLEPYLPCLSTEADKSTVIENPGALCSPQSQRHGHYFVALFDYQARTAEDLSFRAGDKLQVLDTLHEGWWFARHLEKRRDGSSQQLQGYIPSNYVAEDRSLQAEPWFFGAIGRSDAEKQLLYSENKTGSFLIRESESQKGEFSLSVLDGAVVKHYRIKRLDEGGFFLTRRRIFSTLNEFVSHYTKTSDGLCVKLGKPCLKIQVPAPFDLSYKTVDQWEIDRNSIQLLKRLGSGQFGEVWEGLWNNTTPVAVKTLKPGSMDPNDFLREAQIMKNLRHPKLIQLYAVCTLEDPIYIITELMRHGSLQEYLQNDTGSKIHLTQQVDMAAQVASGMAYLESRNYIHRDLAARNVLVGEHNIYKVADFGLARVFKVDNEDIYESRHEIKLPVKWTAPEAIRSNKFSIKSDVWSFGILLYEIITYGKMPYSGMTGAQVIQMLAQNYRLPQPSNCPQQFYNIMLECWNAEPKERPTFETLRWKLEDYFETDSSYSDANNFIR

Regarding `NC(=O)c1ccc2[nH]c(-c3ccc(Oc4ccc(Cl)cc4)cc3)nc2c1`, the residual activity in experiment [1] was found to be 99%; in [2], 105%; in [3], 105%; in experiment [4], 77%; in experiment [5] it was 91%; in [6], 67%. Further, the residual activity in [7] was found to be 101%; in experiment [8], 90%; in experiment [9], 94%; in [10], 106%; in experiment [11], 89%; in experiment [12], 80%. In addition, the residual activity in experiment [13] was determined as 121%; in [14], 116%; in [15], 108%; in [16] it was 119%; in experiment [17], 83%; in [18], 83%. Also, the figures for the residual activity in experiment [19] and in experiment [20] were 75% and 69%, respectively.

Turning to `COc1ccc(C(=O)Nc2sc3c(c2C(N)=O)CCCC3)cc1OC`, the residual activity was determined as 104% in [1]; 88% in experiment [2]; 79% in [3]; 90% in experiment [4]; 59% in [5]; 76% in [6]. Moreover, the residual activity in experiment [7] was 88%; in experiment [8], 114%; in experiment [9], 91%; in experiment [10] it was 80%; in [11] it was 78%; in [12], 84%. The residual activity turned out to be 80% in [13]; 97% in experiment [14]; 87% in experiment [15]; 114% in experiment [16]; 92% in experiment [17]; 97% in experiment [18]. Also, the residual activity in experiment [19] is 94%; in [20], 75%.

In the case of `O=c1cc(-c2cccc3c2Sc2ccccc2S3)oc(N2CCOCC2)c1`, the residual activity in [1] was 102%; in experiment [2], 105%; in [3], 81%; in experiment [4], 80%; in experiment [5], 99%; in [6], 40%. Besides, the residual activity in experiment [7] was 112%; in [8], 97%; in experiment [9], 94%; in [10], 92%; in experiment [11], 96%; in experiment [12], 100%. The residual activity in experiment [13] is 93%; in experiment [14] it was 30%; in experiment [15], 68%; in experiment [16], 29%; in experiment [17] it was 102%; in experiment [18], 85%. Further, the residual activity in experiment [19] is 95%; in [20], 99%.

With `Cc1nc2cc3nc(-c4cccs4)cnc3cc2n1C`, the residual activity worked out at 117% in experiment [1]; 96% in experiment [2]; 99% in experiment [3]; 103% in [4]; 81% in experiment [5]; 56% in experiment [6]. In addition, the residual activity worked out at 97% in experiment [7]; 100% in experiment [8]; 99% in experiment [9]; 76% in experiment [10]; 94% in [11]; 111% in experiment [12]. Moreover, the residual activity in experiment [13] is 100%; in experiment [14], 101%; in experiment [15] it was 90%; in experiment [16], 121%; in experiment [17], 101%; in experiment [18], 102%. For the same compound, the residual activity was 118% in experiment [19] and 85% in experiment [20].

For the compound `CO[C@H]1[C@@H](OC)C[C@H](C)[C@@H](OC)C2=CC(=O)C=C(NC(=O)/C(C)=C/C=C/[C@H](OC)[C@@H](OC(N)=O)/C(C)=C/[C@@H]1C)C2=O`, the residual activity worked out at 102% in [1]; 105% in experiment [2]; 85% in [3]; 81% in experiment [4]; 107% in [5]; 95% in [6]. In addition, the residual activity in experiment [7] came to 111%; in experiment [8] it was 96%; in experiment [9], 114%; in [10] it was 93%; in experiment [11], 97%; in experiment [12] it was 100%. For the same compound, the residual activity turned out to be 85% in [13]; 93% in experiment [14]; 99% in experiment [15]; 129% in experiment [16]; 98% in experiment [17]; 96% in experiment [18]. In addition, the residual activity in [19] was found to be 86%; in experiment [20] it was 70%.

As to `O=C1Nc2cc(Br)ccc2/C1=C1/Nc2ccccc2/C1=N\O`, the residual activity in experiment [1] was 90%; in experiment [2], 109%; in [3], 78%; in experiment [4], 61%; in experiment [5] it was 76%; in experiment [6], 90%. Moreover, the residual activity in experiment [7] stood at 75%; in experiment [8], 92%; in [9], 2%; in experiment [10] it was 0%; in experiment [11], 55%; in [12], 24%. Also, the residual activity stood at 67% in [13]; 78% in experiment [14]; 106% in experiment [15]; 85% in experiment [16]; 78% in experiment [17]; 81% in experiment [18]. Moreover, the residual activity in experiment [19] stood at 79%; in experiment [20] it was 81%.
